Here are results for five compounds from PubChem BioAssay.

Inconclusive results are not listed. The source made the active and inactive calls.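 The calls were made as follows, unless noted: active = inhibition above 54%, about 3 SD of non-fluorescent compounds; inactive = the rest.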

Test [1] in a line: rapamycin-like changes in RPL19A-GFP expression – cell-based, S. cerevisiae, multiplex flow cytometry, primary screen (AID 1862; in the data active = percent of DMSO control GFP below about 86%;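 also: lower values mimic rapamycin by blocking the RPL19A rise seen in DMSO cells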). The following applies: S. cerevisiae RPL19A-GFP strain, flow cytometry fluorescence, 3 h; at 10 µM; stronger effect = lower value.
A short description of test [2]: TOR pathway GLN3 branch reporter MEP2-GFP changes – S. cerevisiae, multiplex flow cytometry, primary screen (AID 1867;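 active = GFP response, as percent of the DMSO control, above the screen-wide mean plus 3 SD, about 139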;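 also: median GFP channel fluorescence of barcode-gated MEP2-GFP cells measured by flow cytometry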). The following applies: S. cerevisiae MEP2-GFP strain, 3 h, at 10 µM, stronger effect = higher value, 100% means same as DMSO wells.
Test [3] is described as follows: TOR pathway RTG branch CIT2 reporter changes – S. cerevisiae, GFP fusion, multiplex flow cytometry, primary screen (AID 1870;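 active = percent response above a set limit, the screen-wide mean plus 3 SD, cut at about 130% in these data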;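 also: barcoded CIT2-GFP strain pooled with four other GFP strains with rapamycin as positive control; median GFP fluorescence per well over plate mean of DMSO wells so 100% = DMSO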). The following applies: S. cerevisiae CIT2-GFP expression, 3 h, at 10 µM, stronger effect = higher value.
Test [4] can be described thus: TOR pathway LAP4-GFP level changes – S. cerevisiae, multiplex flow cytometry, primary screen (AID 1873;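 active = GFP signal, as percent of the solvent control, above the screen mean plus 3 SD, about 149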). Particulars: S. cerevisiae LAP4-GFP expression, 3 h, at 10 µM, stronger effect = higher value.
Test [5] can be described thus: yeast AGP1-GFP level changes, GLN3 branch – cell-based, multiplex flow cytometry, S. cerevisiae, primary screen (AID 1887;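 active = GFP signal above the screen-wide mean plus 3 SD, that is over about 124.5% of the solvent control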;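 also: AGP1-GFP fusion strain of S. cerevisiae within a five-strain barcoded multiplex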). The following applies: 3 h, at 10 µM, stronger effect = higher value.
Test [6] in a line: reduced mouse 2C T cell binding to pMHC/ICAM-1 vesicles – MLPCN validation set, flow cytometry, LFA-1/ICAM-1 modulator project, pilot screen (AID 2523;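 active = response below a set limit, under 55% cells CD8-positive and vesicle-bound, and CD8 cells' 90th-percentile brightness under 279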;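 as to vesicle binding response: mean PE anti-B7-1 fluorescence of CD8+ cells relative to row control; 100% = QL9-loaded vesicles with DMSO vehicle in the same plate row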). The following applies: 2C mouse CD8+ T cells, at 7 µM, stronger effect = lower value; double positive events: measured here: CD8+/vesicle+ event percentage.
Test [7] deals with Integrin beta-1 (Homo sapiens) + Integrin alpha-4 (Homo sapiens) (UniProt P13612+P05556). Nature of the test: alpha4beta1 integrin LIBS antibody binding reduction – U937 cells, HUTS-21 mAb, flow cytometry, validation set, VLA-4 allosteric modulator project, pilot screen (AID 2674;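 active = inhibition above 50%, about 3 SD of the validation set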;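 also: antibody binding induced by the VLA-4 ligand LDV present at three times its Kd; 0% = LDV ligand with antibody and no compound and 100% = antibody without LDV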). Particulars: HUTS-21 LIBS mAb binding, at 6.7 µM, stronger effect = higher value, binding induced by LDV ligand.

Test [8] in a line: calorie-restriction mimetic ROS inhibitors, yeast – validation compound set, pilot screen (AID 2706;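 active = superoxide response below 65% of plate, a cut near 3 SD across the whole screen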;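 also: yeast exposed to compound for one week at 30 degrees C before staining; 100% = mean of all compound wells on the same plate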). The following applies: S. cerevisiae aging, superoxide DHE fluorescence; at 10 µM; stronger effect = lower value.
Test [9] has as its target Beta-adrenergic receptor kinase 1 (Homo sapiens) (UniProt P25098). Nature of the test: GRK2 binders displacing RNA aptamer, biochemical, validation, human GRK2, bead flow cytometry (AID 488806;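 active = aptamer binding inhibition above 30%, about 3 SD of noise from non-fluorescent compounds; inactive = inhibition at or below 30%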). The following applies: bead-bound GRK2, FAM-aptamer displacement, at 10 µM, stronger effect = higher value.
Test [10] concerns the target Beta-2 adrenergic receptor (Homo sapiens) (UniProt P07550). Nature of the test: agonist-induced loss of surface beta2AR – cell-based, FAP fluorogen, flow cytometry, validation set, pilot screen (AID 504459;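 active = percent response above 42, roughly 3 SD of non-fluorescent test compounds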;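 also: agonist-driven loss of surface beta2AR via internalization measured by FAP dye flow cytometry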). Particulars: Am2.2-beta2AR cells, at 10 µM, stronger effect = higher value.
Test [11] has as its target AP-2 complex subunit beta (Homo sapiens) (UniProt P63010). The test is described as follows: beta-arrestin/AP2 interaction blockers – biochemical, validation set, GST-AP2 beads, flow cytometry, pilot screen (AID 504541).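 Also: AP2 carries R879A mutation and is captured from E. coli lysate; bead-bound FITC arrestin peptide fluorescence measuring arrestin peptide binding to AP2; 0% = DMSO wells and 100% = excess unlabeled arrestin peptide control.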 The following applies: FITC arrestin peptide, at 10 µM, stronger effect = higher value, AP2 beta2 appendage fragment, R879A mutant.
Test [12] can be described thus: cytosolic pH regulators acting via V-ATPase – S. cerevisiae, pHLuorin, HTS validation (AID 504600; in the data active = response above about 15%;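 also: plate controls were DMSO for no effect and reference compound for full effect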). The following applies: V-ATPase proton transport, at 10 µM, stronger effect = higher value.
Test [13] relates to anti-desmoglein-3 scFv antibody binding to human DSG3. The test is described as follows: blockers of pathogenic pemphigus antibody–desmoglein-3 binding – biochemical, validation compound set, bead-based, flow cytometry, pilot screen (AID 588368;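 active = binding below the plate cutoff, the plate median minus 3 SD, with a reading above zero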;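 also: signal is the median channel fluorescence of bead-bound GFP antibody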). The following applies: Protein G beads, DSG3-Fc, scFv-GFP binding, at 10 µM, stronger effect = lower value.
The nature of test [14]: Nile Red efflux blockade in pump-expressing yeast – validation compound set, multiplex, phenotypic, pilot screen (AID 588506;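 active = efflux inhibition above 0.42, the validation set average plus 4 SD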;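 also: Nile Red retained in cells so higher fluorescence means more efflux inhibition; 0 = negative control wells and 1 = enniatin B 25 µM full block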). Particulars: S. cerevisiae pump-expressing triplex, Nile Red efflux flow cytometry; at 10 µM; stronger effect = higher value; the pumps come from Candida albicans.
Test [15] has as its target ATP-binding cassette sub-family B member 6 (Homo sapiens) (UniProt Q9NP58). Nature of the test: blockers of ABCB6-driven porphyrin uptake – K562-ABCB6 cells, flow cytometry, validation set, pilot screen (AID 588550;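 active = inhibition above the screen-wide mean plus 3 SD, about 51%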;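 also: 0% = DMSO wells and 100% = benzethonium chloride 70 µM positive control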). Particulars: K562-ABCB6 porphyrin accumulation, 1 h, at 10 µM, stronger effect = higher value.
The nature of test [16]: AML differentiation inducers, ER-HoxA9 marrow cells – cell-based, GFP/MAC1 double positive, flow cytometry, validation set, primary screen (AID 588685;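 active = differentiation response of at least 50%, scaled between solvent and reference control, from cells with both markers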;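 also: compound exposure lasts four days before antibody staining and flow analysis; 0% = DMSO wells and 100% = 5 µM fulvestrant positive control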). Particulars: stronger effect = higher value, normalized: vehicle 0, fulvestrant 100.

Beta-adrenergic receptor kinase 1 (Homo sapiens), sequence (P25098 whole entry, looked up): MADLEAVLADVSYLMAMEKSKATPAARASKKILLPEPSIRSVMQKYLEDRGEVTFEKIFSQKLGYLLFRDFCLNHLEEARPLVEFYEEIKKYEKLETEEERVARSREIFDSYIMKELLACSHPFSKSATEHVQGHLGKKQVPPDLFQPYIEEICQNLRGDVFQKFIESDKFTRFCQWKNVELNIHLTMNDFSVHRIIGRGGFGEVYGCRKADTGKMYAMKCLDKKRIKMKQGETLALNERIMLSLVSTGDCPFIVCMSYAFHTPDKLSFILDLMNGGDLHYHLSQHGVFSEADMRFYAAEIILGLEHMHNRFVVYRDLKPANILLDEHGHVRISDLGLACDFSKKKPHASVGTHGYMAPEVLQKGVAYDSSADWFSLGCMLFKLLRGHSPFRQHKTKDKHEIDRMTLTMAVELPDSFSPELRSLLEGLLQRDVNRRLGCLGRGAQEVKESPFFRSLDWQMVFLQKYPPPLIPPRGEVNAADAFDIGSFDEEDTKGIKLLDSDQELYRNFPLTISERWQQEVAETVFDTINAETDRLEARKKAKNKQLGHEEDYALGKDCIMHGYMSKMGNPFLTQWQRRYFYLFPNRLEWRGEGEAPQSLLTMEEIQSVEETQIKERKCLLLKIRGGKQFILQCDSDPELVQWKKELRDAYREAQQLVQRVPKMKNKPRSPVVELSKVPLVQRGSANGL
Beta-2 adrenergic receptor (Homo sapiens), sequence (P07550 whole entry, looked up): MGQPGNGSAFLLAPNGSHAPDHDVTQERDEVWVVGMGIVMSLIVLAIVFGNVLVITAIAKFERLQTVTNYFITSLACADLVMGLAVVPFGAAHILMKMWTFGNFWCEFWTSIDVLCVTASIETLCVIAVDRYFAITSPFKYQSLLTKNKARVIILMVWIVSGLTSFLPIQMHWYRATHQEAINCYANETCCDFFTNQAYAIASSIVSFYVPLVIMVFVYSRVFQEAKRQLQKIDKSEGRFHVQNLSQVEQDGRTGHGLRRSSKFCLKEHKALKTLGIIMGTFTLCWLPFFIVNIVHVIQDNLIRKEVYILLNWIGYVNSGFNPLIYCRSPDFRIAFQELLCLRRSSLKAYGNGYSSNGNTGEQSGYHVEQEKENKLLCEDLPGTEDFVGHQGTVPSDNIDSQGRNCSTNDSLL
AP-2 complex subunit beta (Homo sapiens), sequence (P63010 whole entry, looked up, the tested form may be a part, one chain of several): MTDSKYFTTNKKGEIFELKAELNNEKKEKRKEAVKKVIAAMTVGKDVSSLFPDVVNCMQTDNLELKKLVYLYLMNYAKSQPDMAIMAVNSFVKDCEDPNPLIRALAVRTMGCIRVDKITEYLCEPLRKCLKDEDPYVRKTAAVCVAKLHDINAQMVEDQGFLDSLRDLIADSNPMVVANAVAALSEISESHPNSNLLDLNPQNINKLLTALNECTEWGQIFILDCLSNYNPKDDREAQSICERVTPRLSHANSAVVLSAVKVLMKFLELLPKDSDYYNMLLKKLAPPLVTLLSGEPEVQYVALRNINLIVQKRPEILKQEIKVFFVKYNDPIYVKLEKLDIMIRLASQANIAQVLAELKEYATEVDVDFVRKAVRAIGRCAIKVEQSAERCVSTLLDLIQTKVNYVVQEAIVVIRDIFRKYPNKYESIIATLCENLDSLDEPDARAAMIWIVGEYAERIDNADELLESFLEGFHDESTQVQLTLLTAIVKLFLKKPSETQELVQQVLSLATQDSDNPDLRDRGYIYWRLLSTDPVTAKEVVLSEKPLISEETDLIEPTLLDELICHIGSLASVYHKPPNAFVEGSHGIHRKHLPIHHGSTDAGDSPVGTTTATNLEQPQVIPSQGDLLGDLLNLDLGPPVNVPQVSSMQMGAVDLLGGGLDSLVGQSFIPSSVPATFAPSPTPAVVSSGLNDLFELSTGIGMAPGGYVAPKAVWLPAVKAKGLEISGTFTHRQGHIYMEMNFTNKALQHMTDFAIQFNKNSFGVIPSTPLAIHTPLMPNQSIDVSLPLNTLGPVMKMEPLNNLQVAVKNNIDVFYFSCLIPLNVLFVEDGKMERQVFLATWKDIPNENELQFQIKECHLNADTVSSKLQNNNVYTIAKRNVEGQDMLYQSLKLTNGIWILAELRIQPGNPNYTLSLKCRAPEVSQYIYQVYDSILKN
Integrin beta-1 (Homo sapiens) + Integrin alpha-4 (Homo sapiens), sequence (P05556 whole entry, looked up): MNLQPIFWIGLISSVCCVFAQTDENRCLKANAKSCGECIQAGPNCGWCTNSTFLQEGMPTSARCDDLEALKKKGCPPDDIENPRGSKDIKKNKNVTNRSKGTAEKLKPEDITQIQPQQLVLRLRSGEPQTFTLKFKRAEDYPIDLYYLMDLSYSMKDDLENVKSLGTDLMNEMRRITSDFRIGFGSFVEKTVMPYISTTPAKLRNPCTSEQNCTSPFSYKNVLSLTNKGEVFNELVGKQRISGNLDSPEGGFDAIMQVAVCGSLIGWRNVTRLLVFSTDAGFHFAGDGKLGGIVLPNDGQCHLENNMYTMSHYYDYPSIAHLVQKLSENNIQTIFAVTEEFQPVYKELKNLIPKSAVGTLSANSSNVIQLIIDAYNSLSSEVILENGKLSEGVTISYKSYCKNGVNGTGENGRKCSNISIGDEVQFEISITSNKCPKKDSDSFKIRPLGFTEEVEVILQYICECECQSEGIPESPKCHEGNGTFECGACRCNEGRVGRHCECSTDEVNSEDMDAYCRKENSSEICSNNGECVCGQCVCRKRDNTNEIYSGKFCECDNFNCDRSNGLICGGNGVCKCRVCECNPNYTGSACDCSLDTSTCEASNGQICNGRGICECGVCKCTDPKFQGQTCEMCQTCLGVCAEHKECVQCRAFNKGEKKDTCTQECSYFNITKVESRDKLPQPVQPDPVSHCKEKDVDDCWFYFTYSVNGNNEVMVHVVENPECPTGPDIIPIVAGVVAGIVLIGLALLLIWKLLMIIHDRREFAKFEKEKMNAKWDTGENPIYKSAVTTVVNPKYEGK
Integrin beta-1 (Homo sapiens) + Integrin alpha-4 (Homo sapiens), sequence (P13612 whole entry, looked up): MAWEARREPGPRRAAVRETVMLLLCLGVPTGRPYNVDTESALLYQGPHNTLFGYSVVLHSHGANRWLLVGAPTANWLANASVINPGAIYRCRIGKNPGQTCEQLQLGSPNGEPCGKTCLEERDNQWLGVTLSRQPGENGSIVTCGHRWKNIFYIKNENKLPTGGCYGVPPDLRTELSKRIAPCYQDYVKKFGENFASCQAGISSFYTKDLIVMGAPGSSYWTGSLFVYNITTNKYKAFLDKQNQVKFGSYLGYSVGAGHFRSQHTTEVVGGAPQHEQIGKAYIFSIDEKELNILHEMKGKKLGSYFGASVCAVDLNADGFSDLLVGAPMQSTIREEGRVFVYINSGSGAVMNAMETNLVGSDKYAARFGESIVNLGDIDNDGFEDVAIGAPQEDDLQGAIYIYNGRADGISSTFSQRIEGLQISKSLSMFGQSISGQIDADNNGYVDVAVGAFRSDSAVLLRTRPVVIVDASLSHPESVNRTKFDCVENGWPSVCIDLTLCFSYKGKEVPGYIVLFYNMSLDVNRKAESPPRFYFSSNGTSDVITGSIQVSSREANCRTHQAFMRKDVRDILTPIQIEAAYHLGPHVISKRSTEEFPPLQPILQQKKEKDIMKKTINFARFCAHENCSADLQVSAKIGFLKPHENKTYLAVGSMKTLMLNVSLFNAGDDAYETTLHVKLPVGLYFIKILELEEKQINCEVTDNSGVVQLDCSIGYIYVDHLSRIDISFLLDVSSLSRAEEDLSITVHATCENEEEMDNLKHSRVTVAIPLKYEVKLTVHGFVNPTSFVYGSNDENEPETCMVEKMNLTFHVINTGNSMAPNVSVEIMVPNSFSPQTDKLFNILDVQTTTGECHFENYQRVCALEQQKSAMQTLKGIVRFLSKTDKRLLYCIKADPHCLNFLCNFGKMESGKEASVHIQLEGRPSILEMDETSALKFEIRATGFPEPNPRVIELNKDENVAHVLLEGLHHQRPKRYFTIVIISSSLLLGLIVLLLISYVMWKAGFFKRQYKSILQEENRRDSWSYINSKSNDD
ATP-binding cassette sub-family B member 6 (Homo sapiens), sequence (Q9NP58 whole entry, looked up): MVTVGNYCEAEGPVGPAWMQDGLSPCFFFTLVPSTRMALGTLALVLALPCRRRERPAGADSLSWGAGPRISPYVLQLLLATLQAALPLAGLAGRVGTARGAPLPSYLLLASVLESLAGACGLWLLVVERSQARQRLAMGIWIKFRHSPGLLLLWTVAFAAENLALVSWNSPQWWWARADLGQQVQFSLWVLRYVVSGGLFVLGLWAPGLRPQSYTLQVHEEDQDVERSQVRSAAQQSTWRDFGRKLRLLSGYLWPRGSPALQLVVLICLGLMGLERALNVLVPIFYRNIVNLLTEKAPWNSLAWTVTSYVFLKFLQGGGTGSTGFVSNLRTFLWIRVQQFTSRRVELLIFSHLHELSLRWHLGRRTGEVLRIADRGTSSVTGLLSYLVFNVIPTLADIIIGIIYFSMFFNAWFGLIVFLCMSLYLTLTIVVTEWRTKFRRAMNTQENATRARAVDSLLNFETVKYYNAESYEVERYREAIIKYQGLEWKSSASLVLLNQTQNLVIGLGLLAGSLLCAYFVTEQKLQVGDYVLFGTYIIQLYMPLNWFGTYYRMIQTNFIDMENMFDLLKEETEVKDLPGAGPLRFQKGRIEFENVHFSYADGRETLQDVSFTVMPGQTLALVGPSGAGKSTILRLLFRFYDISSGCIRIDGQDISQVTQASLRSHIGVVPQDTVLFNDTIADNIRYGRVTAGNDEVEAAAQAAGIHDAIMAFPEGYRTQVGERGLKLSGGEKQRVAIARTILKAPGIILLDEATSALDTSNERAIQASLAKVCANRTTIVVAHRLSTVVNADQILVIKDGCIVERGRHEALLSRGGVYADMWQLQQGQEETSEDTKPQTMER

As for `NS(=O)(=O)c1ccc(CNC(=O)c2cc(-c3ccccc3)nc3ccccc23)cc1`, in test [1], the percent of DMSO control GFP is 98.8% (inactive). The GFP response vs DMSO in test [2] is 109% (inactive); in test [4], 95.3% (inactive). The percent response of DMSO control in [3] is 104% (inactive). In addition, the GFP response, % of DMSO in [5] is 97.5% (inactive). The compound further returned a double positive events in test [6] of 59.3%. Moreover, the vesicle binding response in [6] is 220% (inactive). In addition, the inhibition in [7] was -7.72% (inactive); in test [11], 16% (inactive); in [15] it was 1% (inactive). In addition, the superoxide response (% of plate) in [8] is 104% (inactive). For the same compound, the aptamer binding inhibition in test [9] was 2% (inactive). For the same compound, the response is -8.54% (inactive) in test [10] and -3.46% (inactive) in test [12]. Further, the binding (% of control) in test [13] was 98% (inactive). Besides, the efflux inhibition (fraction of control) in test [14] is -0.1 (inactive). In test [16], the differentiation response was 5.13% (inactive).
For the compound `COc1ccc(O)c(C(=O)/C=C/c2cc3ccccc3o2)c1`, the percent of DMSO control GFP in test [1] is 95.9% (inactive). Also, the GFP response vs DMSO is 112% (inactive) in test [2] and 109% (inactive) in test [4]. Further, in [3], the percent response of DMSO control was 96.7% (inactive). Further, the GFP response, % of DMSO in [5] was 95.2% (inactive). This compound also returned a double positive events in [6] of 59.6%. Besides, the vesicle binding response in test [6] is 117% (inactive). For the same compound, the inhibition was -0.43% (inactive) in [7], 1.27% (inactive) in test [11] and 1% (inactive) in test [15]. In addition, the superoxide response (% of plate) in test [8] is 106% (inactive). The aptamer binding inhibition in test [9] is 3% (inactive). Moreover, the response in test [10] was 23% (inactive); in [12], 0.06% (inactive). In addition, the binding (% of control) in test [13] was 102% (inactive). Further, the efflux inhibition (fraction of control) in test [14] is -0.17 (inactive). For the same compound, the differentiation response in test [16] is -2.4% (inactive).
Take `COC(=O)c1ccccc1NC(=O)c1ccc(COc2ccc3c(c2)CCC3)cc1`: in test [1], the percent of DMSO control GFP was 99.6% (inactive). For the same compound, the values for the GFP response vs DMSO in test [2] and in test [4] were 99.3% (inactive) and 105% (inactive), respectively. For the same compound, the percent response of DMSO control in [3] was 90.8% (inactive). Moreover, in [5], the GFP response, % of DMSO was 94.8% (inactive). The double positive events in [6] worked out at 64.4%. For the same compound, in test [6], the vesicle binding response was 521% (inactive). Also, the figures for the inhibition in [7], in [11] and in test [15] were 7.85% (inactive), 0.16% (inactive) and -3% (inactive), respectively. In test [8], the superoxide response (% of plate) was 82.8% (inactive). For the same compound, the aptamer binding inhibition in [9] was 5% (inactive). The response in test [10] was -3.71% (inactive); in [12] it was -3.9% (inactive). Moreover, the binding (% of control) in test [13] is 98.9% (inactive). Further, the efflux inhibition (fraction of control) in test [14] is 0.46 (active). The differentiation response in [16] was 1.22% (inactive).
`CCN(CC)CCNC(=O)c1ccc(N)cc1`: in test [1], the percent of DMSO control GFP is 99.6% (inactive). Moreover, the values for the GFP response vs DMSO in test [2] and in test [4] were 106% (inactive) and 89.4% (inactive), respectively. In addition, the percent response of DMSO control in [3] was 91.9% (inactive). Moreover, the GFP response, % of DMSO in [5] was 94.6% (inactive). The same compound yielded a double positive events in test [6] of 63.2%. In addition, in test [6], the vesicle binding response was 1180% (inactive). The inhibition in [7] is -6.68% (inactive); in [11] it was -0.67% (inactive); in [15], 21% (inactive). The superoxide response (% of plate) in test [8] was 94.8% (inactive). In test [9], the aptamer binding inhibition was -2% (inactive). Moreover, the response is -4.02% (inactive) in [10] and 0.99% (inactive) in test [12]. Further, the binding (% of control) in [13] was 94.2% (inactive). Also, the efflux inhibition (fraction of control) in [14] was -0.14 (inactive). Moreover, the differentiation response in [16] was 6.11% (inactive).
Turning to `CC1CCN(C(=O)Oc2ccccc2)CC1`, in test [1], the percent of DMSO control GFP was 105% (inactive). Also, the GFP response vs DMSO in test [2] is 111% (inactive); in [4], 102% (inactive). Also, the percent response of DMSO control in [3] is 103% (inactive). Besides, in test [5], the GFP response, % of DMSO was 107% (inactive). Moreover, in test [6], the double positive events was 57.9%. Further, the vesicle binding response in test [6] is 143% (inactive). In addition, the results for the inhibition in test [7], in test [11] and in [15] were 2.93% (inactive), -6.8% (inactive) and 5% (inactive), respectively. For the same compound, in test [8], the superoxide response (% of plate) was 111% (inactive). Further, the aptamer binding inhibition in [9] was 0% (inactive). The results for the response in test [10] and in [12] were 0.66% (inactive) and 0.42% (inactive), respectively. In addition, the binding (% of control) in test [13] was 101% (inactive). In addition, in [14], the efflux inhibition (fraction of control) is 0.045 (inactive). Besides, the differentiation response in test [16] is -6.03% (inactive).
